Screening data deposited in PubChem by National Center for Advancing Translational Sciences (NCATS).
Giardia killer: Small Molecules that selectively kill Giardia lamblia: qHTS. AID 540267, 2011. activity change, % at 7.66 µM, hits read low. Giardia lamblia trophozoite viability. 340,000 compounds, 0.15% hits; in the data active = activity change below about -80%; inconclusive = between about -30% and that limit;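 also: parasites exposed to compound for two days anaerobically before the ATP read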
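Killing of trophozoites was scored by loss of ATP luminescence after a 48 hrs anaerobic exposure to compounds at 37 deg C, using 100 cells per well.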
SW480 rerep: A quantitative high throughput screen for small molecules that induce DNA re-replication in SW480 colon adenocarcinoma cells | SW480 DNA re-replication, Hoechst DNA content imaging, 48 h | Potency, µM (highest dose often 46.1 µM), actives largely listed as activators | 340,000 compounds, 1.8% hits; also: nearly all actives have a fitted effect of over 55% in size
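Image-based DNA-content assay: after two days of treatment, nuclei were labelled with the DNA dye Hoechst and imaged, and hits were compounds raising the count of nuclei showing high fluorescence intensity.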
MCF10A rereplic: A quantitative high throughput screen for small molecules that induce DNA re-replication in MCF 10a normal breast cells; MCF 10A DNA re-replication, Hoechst nuclear intensity, 48 h; Potency, µM (highest dose often 46.1 µM), usual class: activators; 350,000 compounds, 2.9% hits; AID 624296, 2012; also: nearly all actives have a fitted effect of over 50% in size
uPA surface inh: qHTS for Inhibitors of Cell Surface uPA Generation | cell surface uPA generation assay, qHTS | Potency, µM (titrated, usually from 38.3 µM), hits mostly inhibitors | 330,000 compounds, 0.31% hits | AID 540303, 2011; active = well fitted inhibition curve with a large enough effect; inconclusive = small, poorly fitted or top-dose-only effect; inactive = no such curve, though single readings can be large or run the other way; tested in mouse RAW 264.7 cells; also: nearly all actives have a fitted effect of over 55% in size
Of the large screens only hits and unclear results are named; the others gave an inactive call. The list is not random: actives were taken first. Their share in the collection is about 4.3%. Unless noted, calls follow the shape of the dose curve; as a rule, active = well fitted activation curve with a large enough effect; inconclusive = small, poorly fitted or top-dose-only effect; inactive = no such curve, though single readings can be large or run the other way.

Cc1ccc(C#CC[N+]2(CC#Cc3ccc(C)cc3)CCCCC2)cc1	uPA surface inh 7.1µM
OC[C@@H]1CCC[C@@H](n2cnc3c(=S)nc[nH]c32)O1	none (no result: SW480 rerep, MCF10A rereplic, uPA surface inh)
CC(C)(C)C(=O)C1=C(O)C(=O)N(Cc2ccccc2)C1c1ccccc1Cl (configuration not stated)	uPA surface inh 10µM
NC(=O)c1nsc(C(=O)N(c2ccccc2)C(C(=O)NCc2ccc(F)cc2)c2ccc(O)cc2)c1N (configuration not stated)	SW480 rerep inconclusive, MCF10A rereplic 13µM
CCc1ccc2c(c1)N(C[C@H](C)CN(C)C)c1ccccc1S2	SW480 rerep inconclusive (no result: Giardia killer, uPA surface inh)
Nc1nccc(NCCSCc2ccccc2)n1	MCF10A rereplic inconclusive
CN1CCN(C(=O)c2cc3nc(-c4ccccc4)cc(-c4ccccc4)n3n2)CC1	SW480 rerep inconclusive, MCF10A rereplic 13µM
CCOC(=O)c1c(C)nc2c(c1-c1cc(OC)ccc1OC)C(=O)c1ccccc1-2	none
Cc1cc(C(=O)COc2ccccc2C(N)=O)c(C)n1C1CC1	MCF10A rereplic 0.58µM
CCOC(=O)C1(Nc2nccs2)Sc2ccccc2NC1=O (configuration not stated)	SW480 rerep 15µM, MCF10A rereplic 13µM
O=C1/C(=C/c2cccnc2)CCc2c1[nH]c1ccccc21	SW480 rerep 21µM, MCF10A rereplic inconclusive
COc1cc(C(=O)N/N=C(\Cc2ncc[nH]2)c2ccccc2)cc(OC)c1OC	SW480 rerep inconclusive, MCF10A rereplic 18µM
COc1ccc(-c2cn3cc(C(F)(F)F)cc(Cl)c3n2)cc1	SW480 rerep 18µM
CN(C(=O)C1CCC(=O)N(Cc2cccc(F)c2)C1)C1CCCCC1 (configuration not stated)	none
Cc1ccc(C(=O)O/N=C(\N)c2ccccn2)c(C)c1	SW480 rerep inconclusive, MCF10A rereplic 7.31µM
COc1ccc(CCNC(=S)NCc2ccc(Cl)c(Cl)c2)cc1OC	MCF10A rereplic 13µM
Cc1cc(C)nc(-n2ncc3c2CC(c2ccccc2)CC3=O)n1 (configuration not stated)	none
CCCCOc1ccc(CONS(=O)(=O)c2ccc(NC(C)=O)cc2)cc1Cl	MCF10A rereplic 21µM
COc1ccccc1NC(=O)c1sc2nc(C)c(C(=O)Nc3ccc(C)cc3C)c(-c3ccco3)c2c1N	none (no result: SW480 rerep, MCF10A rereplic, uPA surface inh)
CC(C)(C)N1C(=O)Cc2c1nc(N)c1c(N)nc(N3CCCCC3CO)c(C#N)c21 (configuration not stated)	MCF10A rereplic 15µM
C/C(=N\NC(=O)C(C)Oc1ccc([N+](=O)[O-])cc1)c1ccccn1 (configuration not stated)	SW480 rerep 6.5µM, MCF10A rereplic 15µM (no result: uPA surface inh)
CCOC(=O)C1C(=O)NC(SC)=C(C#N)C1c1ccccc1F (configuration not stated)	none (no result: uPA surface inh)
O=C(CCN1C(=O)/C(=C/c2ccccc2)SC1=S)N[C@@H](CO)Cc1ccccc1	SW480 rerep inconclusive, MCF10A rereplic inconclusive, uPA surface inh inconclusive
COC(=O)C1CCN(CC(=O)Nc2ccc(C(=O)Nc3ccccc3OC)cc2)CC1	none
Cc1nc(Nc2ccccc2O)c2oc3ccccc3c2n1	none
CCC1=Nc2cc(C(=O)NCc3ccco3)ccc2Sc2ccccc21	SW480 rerep 8.2µM, MCF10A rereplic 4.1µM, uPA surface inh 3.2µM
Cc1ccc(C2=NN(C(=O)c3cccs3)C(c3ccccc3O)C2)cc1 (configuration not stated)	SW480 rerep inconclusive, MCF10A rereplic 20.6µM
CC(/C=C/c1ccccc1)=N\NC(=O)c1ccc2c(c1)OCCO2	SW480 rerep 18µM
CCCNC(=O)CCc1cc(C(C)(C)C)c(O)c(C(C)(C)C)c1	uPA surface inh 11µM
O=C(CN1C(=O)c2ccccc2S1(=O)=O)Nc1ccccc1C(=O)NCc1ccco1	none
CN(C)CCc1c[nH]c2ccc(CC3COC(=O)N3)cc12 (configuration not stated)	none (no result: Giardia killer, uPA surface inh)
CC(C)Oc1ccccc1C1CC(=O)Nc2cc3c(cc21)OCCO3 (configuration not stated)	SW480 rerep 1.64µM, MCF10A rereplic inconclusive (no result: uPA surface inh)
CC=Cc1cc2c(c(=O)o1)C(=O)C(O)C(C)O2 (configuration not stated)	SW480 rerep 18µM, MCF10A rereplic 12µM
COC(=O)CSC1=NS(=O)(=O)c2ccccc21	SW480 rerep inconclusive, MCF10A rereplic 13µM
COC(=O)c1nn(-c2ccc3c(c2)OCO3)cc1O	none (no result: uPA surface inh)
C/C(=N\NC(=S)NCc1ccccc1)c1ccc2ccccc2c1	SW480 rerep inconclusive, MCF10A rereplic 16µM
O=[N+]([O-])c1ccc(-c2ccn[nH]2)o1	Giardia killer -85, MCF10A rereplic inconclusive
O=c1cc(CSc2nnc(COc3cccc4ccccc34)o2)c2ccccc2[nH]1	none
CCOC(=O)C1CN(S(=O)(=O)c2cccs2)c2ccc(CC(=O)OC)cc2O1 (configuration not stated)	none
CCN(CC)CCCNC(=O)c1sc2nc(-c3ccc(F)cc3)cn2c1C	SW480 rerep inconclusive, MCF10A rereplic 23µM (no result: uPA surface inh)
CCN(c1cccc(C)c1)S(=O)(=O)c1ccc(-c2cc(C)no2)s1	uPA surface inh inconclusive
Cc1ccc(-n2c(=O)c(C#N)cc3c(=O)n4ccccc4nc32)cc1	SW480 rerep 2.06µM, MCF10A rereplic inconclusive
CCOc1ccccc1N(C)C(=O)CCS(=O)(=O)c1ccc2c(c1)NC(=O)C(C)S2 (configuration not stated)	none
C#CCOCCOCCOCCNc1nc(N2CCN(C(=O)Cn3cc(CC(C)O)nn3)CC2)nc(N2CCN(C(=O)[C@H](C)n3cc(CCC(=O)O)nn3)CC2)n1 (some centres not stated)	SW480 rerep inconclusive, MCF10A rereplic inconclusive
COCc1cc(=O)[nH]c(/N=C(\N)Nc2cccc(C)c2)n1	none
O=C(Cn1c(=O)n(Cc2ccc(C(=O)NCc3ccc4c(c3)OCO4)cc2)c(=O)c2ccccc21)Nc1ccc(F)cc1F	none (no result: SW480 rerep, MCF10A rereplic, uPA surface inh)
CC1CCN(Cc2cc(=O)oc3cc(O)c(Cl)cc23)CC1	SW480 rerep inconclusive, MCF10A rereplic 14.6µM
CSc1cc(-c2ccco2)oc1C(=O)c1ccco1	none
COc1ccc(/C=N/NC(=O)c2ccc3c(c2)OCCO3)cc1[N+](=O)[O-]	none
Cc1ccnn1-c1ccc(C(=O)NCc2ccccc2CN2CCOCC2)cc1	none
Cc1cccc(N2CCN(C(=O)c3ccc(Cl)c(S(=O)(=O)NCc4ccco4)c3)CC2)c1C	SW480 rerep inconclusive, MCF10A rereplic 16µM
Fc1ccc(/C=C\c2nccc3c2[nH]c2ccccc23)cc1	SW480 rerep 18.4µM, MCF10A rereplic 6.51µM
COc1ccc2cc(C[C@@H]3CC[C@@H](CNC(N)=O)O3)ccc2c1	none
CCSc1nnc(NC(=O)CN2C(=O)N(C)C3(CCCCC3)C2=O)s1	none
Cc1ccc(S(=O)(=O)Nc2ccccc2N2CCCCC2)cc1	SW480 rerep inconclusive, MCF10A rereplic 16.4µM, uPA surface inh inconclusive
CC(=O)Nc1ccc(OC(=O)c2ccccc2OC(C)=O)cc1	none (no result: Giardia killer, uPA surface inh)
Cc1nn(CC(=O)Nc2ccc3c(c2)OCCO3)c(C)c1[N+](=O)[O-]	none
